Test systems include HCT-15 colon; HT29 colon; SNB-75 CNS; SNB-19 CNS; U251 CNS; PC-3 prostate; SK-MEL-5 melanoma; UACC-62 melanoma; LOX IMVI melanoma; SK-MEL-28 melanoma; SK-MEL-2 melanoma; EKVX NSCLC; SN12C renal; UO-31 renal; TK-10 renal; ACHN renal; CAKI-1 renal; A498 renal; CCRF-CEM leukemia; MOLT-4 leukemia.
Common to all, as to assay: NCI-60 one-dose screen, 48 h (100 = growth as untreated, 0 = no growth, -100 = all killed)
Holding throughout (conditions): 10 µM unless noted

Molecules are shown by their SMILES. Values joined by “and” are separate entries in the source; they are usually repeats but may differ in a detail not shown here. Equal entries are not always repeated. This is part of a sample that, as a whole, favours compounds with a hit. Of some 83,000 tested, about 20% had one in any assay.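 Activity criterion: percent growth below 10, measured after cells in 96-well plates were exposed to a single compound concentration for 48 hours.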 Active and inactive are the calls of the source.

Turning to `CC[C@]1(O)CC2CN(CCc3c([nH]c4ccccc34)C(C(=O)OC)(c3cc4c(cc3OC)N(C=O)[C@H]3[C@@](O)(C(=O)OC)[C@H](OC(C)=O)[C@]5(CC)[C@@H]6C[C@@H]6CN6CC[C@]43[C@@H]65)C2)C1` (stereo not given in full), the growth in the assay on HCT-15 colon is 15.5% (inactive); with HT29 colon it was -21.1% (active); with SNB-75 CNS, 10.8% (inactive); in the assay with SNB-19 CNS, 37.5% (inactive); in the assay with U251 CNS, 6.57% (active); with PC-3 prostate, 17.9% (inactive). The growth with SK-MEL-5 melanoma was -49.4% (active); with UACC-62 melanoma it was 37.2% (inactive); in the assay with LOX IMVI melanoma, 26.6% (inactive); in the assay on SK-MEL-28 melanoma it was 69.5% (inactive); with SK-MEL-2 melanoma it was 11.6% (inactive); in the assay with EKVX NSCLC, 43.4% (inactive). Further, the growth was 30.1% (inactive) in the assay on SN12C renal; 31.1% (inactive) with UO-31 renal; 50% (inactive) in the assay on TK-10 renal; 30.9% (inactive) with ACHN renal; 32.1% (inactive) with CAKI-1 renal; -20% (active) in the assay on A498 renal. For the same compound, the growth with CCRF-CEM leukemia is 13.6% (inactive); with MOLT-4 leukemia it was 13.1% (inactive).
Regarding `CCOc1ccccc1NC(=O)c1cc2ccccc2cc1O`, the growth in the assay on HCT-15 colon was 45.4% (inactive); in the assay with HT29 colon it was 99.8% (inactive); with SNB-75 CNS it was 87.7% (inactive); with SNB-19 CNS, 52.9% (inactive); with U251 CNS it was 24.4% (inactive); in the assay with PC-3 prostate, 20.9% (inactive). Also, the growth is 25.6% (inactive) in the assay on SK-MEL-5 melanoma; 21.2% (inactive) in the assay with UACC-62 melanoma; 51.1% (inactive) in the assay on LOX IMVI melanoma; 87.7% (inactive) in the assay with SK-MEL-28 melanoma; 37.4% (inactive) in the assay with SK-MEL-2 melanoma; 75% (inactive) in the assay with EKVX NSCLC. For the same compound, the growth in the assay on SN12C renal was 42.8% (inactive); in the assay on UO-31 renal, 23.7% (inactive); with TK-10 renal, 50.6% (inactive); in the assay on ACHN renal, 29.3% (inactive); in the assay on CAKI-1 renal, 45.7% (inactive); with A498 renal, 32.7% (inactive). In addition, the values for the growth with CCRF-CEM leukemia and in the assay with MOLT-4 leukemia were 32.4% (inactive) and 44.6% (inactive), respectively.
On to `Cc1ccc2[nH]c(=S)[nH]c(=O)c2c1`, for which the growth with HCT-15 colon was 106% (inactive); in the assay with HT29 colon, 102% (inactive); in the assay on SNB-75 CNS, 80.5% (inactive); in the assay with SNB-19 CNS, 101% (inactive); in the assay on U251 CNS, 95% (inactive); with PC-3 prostate, 102% (inactive). For the same compound, the growth with SK-MEL-5 melanoma is 100% (inactive); in the assay with UACC-62 melanoma, 103% (inactive); in the assay on LOX IMVI melanoma, 95.5% (inactive); with SK-MEL-28 melanoma, 111% (inactive); in the assay with SK-MEL-2 melanoma, 111% (inactive); with EKVX NSCLC, 104% (inactive). The growth in the assay on SN12C renal is 99.9% (inactive); in the assay on UO-31 renal it was 92.4% (inactive); in the assay with TK-10 renal it was 85.4% (inactive); in the assay on ACHN renal, 101% (inactive); in the assay with CAKI-1 renal it was 89.7% (inactive); with A498 renal it was 94.8% (inactive). Also, the growth in the assay on CCRF-CEM leukemia is 98.8% (inactive); in the assay with MOLT-4 leukemia, 93.3% (inactive).
For the compound `OCCN1CCN(CC/C=C2\c3ccccc3Sc3ccc(Cl)cc32)CC1`, the growth is -38.8% (active) and 8.86% (active) with HCT-15 colon; -41.8% (active) and -43.3% (active) with HT29 colon; 60.2% (inactive) and 133% (inactive) with SNB-75 CNS; 58.4% (inactive) and 72.6% (inactive) with SNB-19 CNS; 27.6% (inactive) and 28.6% (inactive) with U251 CNS; 33.6% (inactive) and 39.2% (inactive) in the assay on PC-3 prostate. In addition, the growth in the assay on SK-MEL-5 melanoma was -83.5% (active) and -91.7% (active); in the assay on UACC-62 melanoma, -93.8% (active) and -68.5% (active); with LOX IMVI melanoma it was -30.2% (active) and 1.96% (active); in the assay on SK-MEL-28 melanoma, -100% (active) and -78.1% (active); in the assay on SK-MEL-2 melanoma, 46.5% (inactive) and -10.9% (active); with EKVX NSCLC, 80.8% (inactive) and 60.3% (inactive). Moreover, the growth in the assay with SN12C renal is 63% (inactive) and 64.3% (inactive); in the assay on UO-31 renal, 39.9% (inactive) and 2.89% (active); with TK-10 renal it was 57.7% (inactive); in the assay with ACHN renal, 58.5% (inactive) and 71.1% (inactive); with CAKI-1 renal, 53.5% (inactive); in the assay on A498 renal it was 45.4% (inactive) and 60.5% (inactive). For the same compound, the growth was -17.7% (active) and 23.8% (inactive) in the assay with CCRF-CEM leukemia; -52.7% (active) and -10.3% (active) in the assay with MOLT-4 leukemia.
As to `COc1cc(/C=C2\CCC/C(=C\c3cc(CN4CCCC4)c(O)c(OC)c3)C2=O)cc(CN2CCCC2)c1O`, the growth in the assay on HCT-15 colon is 16.3% (inactive); with HT29 colon, -46.2% (active); in the assay with SNB-75 CNS, 20.3% (inactive); with SNB-19 CNS, 44.7% (inactive); in the assay on U251 CNS it was 25.3% (inactive); with PC-3 prostate, 31.2% (inactive). Also, the growth in the assay on SK-MEL-5 melanoma is 71.1% (inactive); in the assay with UACC-62 melanoma, 88.6% (inactive); in the assay with LOX IMVI melanoma, 9.9% (active); in the assay with SK-MEL-28 melanoma it was 92.2% (inactive); with SK-MEL-2 melanoma, 82.6% (inactive); in the assay on EKVX NSCLC, 32.4% (inactive). Also, the growth is 30.3% (inactive) in the assay on SN12C renal; 47.4% (inactive) with UO-31 renal; 70.1% (inactive) in the assay on TK-10 renal; 48.2% (inactive) in the assay on ACHN renal; 55.2% (inactive) with CAKI-1 renal; 85.3% (inactive) in the assay with A498 renal. Also, the growth in the assay on CCRF-CEM leukemia was 17.6% (inactive); in the assay on MOLT-4 leukemia it was 4.58% (active).
As for `Cc1nc2sc(C(=O)Nc3cccc4ncccc34)c(N)c2cc1C(C)O` (stereo not given), the growth in the assay on HCT-15 colon was 64.1% (inactive); with HT29 colon it was 52.8% (inactive); in the assay with SNB-75 CNS, 76.6% (inactive); in the assay with SNB-19 CNS it was 67.8% (inactive); in the assay with U251 CNS it was 83.4% (inactive); in the assay with PC-3 prostate, 72.9% (inactive). In addition, the growth in the assay on SK-MEL-5 melanoma is 56.8% (inactive); in the assay with UACC-62 melanoma it was 42.9% (inactive); in the assay on LOX IMVI melanoma, 73.8% (inactive); in the assay on SK-MEL-28 melanoma, 67.3% (inactive); in the assay with SK-MEL-2 melanoma, 35.3% (inactive); with EKVX NSCLC it was 88.4% (inactive). For the same compound, the growth is 91.8% (inactive) in the assay on SN12C renal; 81.5% (inactive) in the assay on UO-31 renal; 103% (inactive) in the assay with TK-10 renal; 93.4% (inactive) with ACHN renal; 89.7% (inactive) in the assay on CAKI-1 renal; 48.1% (inactive) in the assay on A498 renal. Moreover, the results for the growth in the assay on CCRF-CEM leukemia and in the assay on MOLT-4 leukemia were 54.4% (inactive) and 64% (inactive), respectively.
Consider `C=CCN1C=CC(=O)[C@H](O[Si](C)(C)C(C)(C)C)[C@@H]1/C=C/c1ccccc1`, for which the growth with HCT-15 colon is -70.7% [100 µM] (active); with HT29 colon, -73% [100 µM] (active); with SNB-75 CNS, -87.9% [100 µM] (active); with SNB-19 CNS, -92% [100 µM] (active); in the assay on U251 CNS, -39.6% [100 µM] (active); in the assay with PC-3 prostate, -76.2% [100 µM] (active). The growth with SK-MEL-5 melanoma was -84.9% [100 µM] (active); in the assay on UACC-62 melanoma, -78.2% [100 µM] (active); in the assay with LOX IMVI melanoma, -43.9% [100 µM] (active); in the assay with SK-MEL-28 melanoma it was -68.2% [100 µM] (active); in the assay with SK-MEL-2 melanoma, -57% [100 µM] (active); with EKVX NSCLC it was -48% [100 µM] (active). The growth in the assay with SN12C renal was -74% [100 µM] (active); in the assay on UO-31 renal it was -73.4% [100 µM] (active); in the assay on TK-10 renal, -64.6% [100 µM] (active); in the assay with ACHN renal it was -73.1% [100 µM] (active); with CAKI-1 renal it was -72.5% [100 µM] (active); in the assay on A498 renal it was -88.8% [100 µM] (active). For the same compound, the growth in the assay with CCRF-CEM leukemia is -33.8% [100 µM] (active); with MOLT-4 leukemia, -30.4% [100 µM] (active).
